{"source": "ChEMBL document CHEMBL4513146", "about": "“CO-ADD screening of Karazin Kharkiv National University (Ukraine) compounds”", "key": {"[1]": {"test_system": "Klebsiella pneumoniae", "details": "Concentration 32 ug.mL-1;; ASSAY_TEST Inhibition of Bacterial Growth; detection method Absorption (OD600); MEDIA CAMHB; plate type 384well; NBS; CORNING #3640; time 18 hr"}, "[2]": {"test_system": "Candida albicans", "details": "Concentration 32 ug.mL-1; ASSAY_TEST Inhibition of Fungal Growth; detection method Absorption (OD530)"}, "[3]": {"test_system": "Cryptococcus neoformans", "details": "Concentration 32 ug.mL-1; ASSAY_TEST Inhibition of Fungal Growth; detection method Resazurin; Absorption (OD600-OD570); plate type 384well; NBS; CORNING #3640"}}, "note": "Entries with a potency or affinity are not part of this list."}
{"compound": "Cc1nnc2c(S(=O)(=O)N(Cc3ccc(F)cc3)c3ccc(C(C)C)cc3)cccn12", "values": [{"measurement": "Inhibition", "setting": "[1]", "result": 1.5, "unit": "%"}, {"measurement": "Inhibition", "setting": "[2]", "result": 2.93, "unit": "%"}, {"measurement": "Inhibition", "setting": "[3]", "result": -6.86, "unit": "%"}]}
{"compound": "O=C(Cn1nc2ccc(Sc3ccccc3)nn2c1=O)Nc1ccc(F)c(Cl)c1", "values": [{"measurement": "Inhibition", "setting": "[1]", "result": 8.09, "unit": "%"}, {"measurement": "Inhibition", "setting": "[2]", "result": 1.47, "unit": "%"}, {"measurement": "Inhibition", "setting": "[3]", "result": -7.06, "unit": "%"}]}
{"compound": "N#Cc1cccc(NC(=O)CSc2nnc3c4cc(-c5ccc(F)cc5)nn4ccn23)c1", "values": [{"measurement": "Inhibition", "setting": "[1]", "result": 16.47, "unit": "%"}, {"measurement": "Inhibition", "setting": "[2]", "result": 16.76, "unit": "%"}, {"measurement": "Inhibition", "setting": "[3]", "result": -30.63, "unit": "%"}]}
{"compound": "O=C(Cn1nc2c3cc(-c4ccc(Cl)cc4)nn3ccn2c1=O)N1CCN(c2ccccc2)CC1", "values": [{"measurement": "Inhibition", "setting": "[1]", "result": 10.64, "unit": "%"}, {"measurement": "Inhibition", "setting": "[2]", "result": 0.94, "unit": "%"}, {"measurement": "Inhibition", "setting": "[3]", "result": -23.41, "unit": "%"}]}
{"compound": "O=c1c2nn(Cc3ccccc3F)c(=O)n2ccn1-c1ccccc1", "values": [{"measurement": "Inhibition", "setting": "[1]", "result": 4.89, "unit": "%"}, {"measurement": "Inhibition", "setting": "[2]", "result": 1.22, "unit": "%"}, {"measurement": "Inhibition", "setting": "[3]", "result": -10.1, "unit": "%"}]}
{"compound": "COC(=O)c1ccc(NC(=O)Cn2nc3nc(N4CCCCCC4)ccn3c2=O)cc1", "values": [{"measurement": "Inhibition", "setting": "[1]", "result": 12.29, "unit": "%"}, {"measurement": "Inhibition", "setting": "[2]", "result": 5.24, "unit": "%"}, {"measurement": "Inhibition", "setting": "[3]", "result": -8.37, "unit": "%"}]}
{"compound": "COc1cccc(-n2ccn3c(SCc4cc(C)ccc4C)nnc3c2=O)c1", "values": [{"measurement": "Inhibition", "setting": "[1]", "result": 8.78, "unit": "%"}, {"measurement": "Inhibition", "setting": "[2]", "result": 2.61, "unit": "%"}, {"measurement": "Inhibition", "setting": "[3]", "result": -5.92, "unit": "%"}]}
{"compound": "COc1ccccc1NC(=O)Cn1nc2c3cc(-c4ccc(Cl)cc4)nn3ccn2c1=O", "values": [{"measurement": "Inhibition", "setting": "[1]", "result": 7.17, "unit": "%"}, {"measurement": "Inhibition", "setting": "[2]", "result": 8.08, "unit": "%"}, {"measurement": "Inhibition", "setting": "[3]", "result": -18.6, "unit": "%"}]}
{"compound": "O=S(=O)(c1cccn2cnnc12)N(Cc1ccc(F)cc1)c1ccc(F)c(F)c1", "values": [{"measurement": "Inhibition", "setting": "[1]", "result": 4.99, "unit": "%"}, {"measurement": "Inhibition", "setting": "[2]", "result": 2.27, "unit": "%"}, {"measurement": "Inhibition", "setting": "[3]", "result": -6.23, "unit": "%"}]}
{"compound": "CC1CC(C)CN(c2nccn3c(=O)n(CC(=O)Nc4cccc(C(F)(F)F)c4)nc23)C1", "note": "(centres undefined)", "values": [{"measurement": "Inhibition", "setting": "[1]", "result": 12.34, "unit": "%"}, {"measurement": "Inhibition", "setting": "[2]", "result": 1.5, "unit": "%"}, {"measurement": "Inhibition", "setting": "[3]", "result": -9.37, "unit": "%"}]}
{"compound": "CCOc1ccc(-n2ccn3c(SCC(=O)c4cccc(Cl)c4)nnc3c2=O)cc1", "values": [{"measurement": "Inhibition", "setting": "[1]", "result": 10.21, "unit": "%"}, {"measurement": "Inhibition", "setting": "[2]", "result": 2.76, "unit": "%"}, {"measurement": "Inhibition", "setting": "[3]", "result": -7.79, "unit": "%"}]}
{"compound": "COc1ccc(OC)c(NC(=O)Cn2nc3c4cc(-c5ccc(C)c(C)c5)nn4ccn3c2=O)c1", "values": [{"measurement": "Inhibition", "setting": "[1]", "result": 5.66, "unit": "%"}, {"measurement": "Inhibition", "setting": "[2]", "result": 5.32, "unit": "%"}, {"measurement": "Inhibition", "setting": "[3]", "result": -22.06, "unit": "%"}]}
{"compound": "CCc1ccc(N(Cc2ccccc2)S(=O)(=O)c2cccn3c(C)nnc23)cc1", "values": [{"measurement": "Inhibition", "setting": "[1]", "result": 5.96, "unit": "%"}, {"measurement": "Inhibition", "setting": "[2]", "result": -1.36, "unit": "%"}, {"measurement": "Inhibition", "setting": "[3]", "result": -9.98, "unit": "%"}]}
{"compound": "Cc1cccc(NC(=O)Cn2nc3ccc(SC(C)(C)C)nn3c2=O)c1", "values": [{"measurement": "Inhibition", "setting": "[1]", "result": 5.1, "unit": "%"}, {"measurement": "Inhibition", "setting": "[2]", "result": 1.46, "unit": "%"}, {"measurement": "Inhibition", "setting": "[3]", "result": -8.45, "unit": "%"}]}
{"compound": "CCCCc1ccc(NC(=O)Cn2nc3c(Sc4ccccc4)nccn3c2=O)cc1", "values": [{"measurement": "Inhibition", "setting": "[1]", "result": 5.15, "unit": "%"}, {"measurement": "Inhibition", "setting": "[2]", "result": 28.09, "unit": "%"}, {"measurement": "Inhibition", "setting": "[3]", "result": -10.74, "unit": "%"}]}
{"compound": "CCc1nnc2c(S(=O)(=O)N(Cc3cccc(F)c3)c3ccc(F)cc3)cccn12", "values": [{"measurement": "Inhibition", "setting": "[1]", "result": -0.41, "unit": "%"}, {"measurement": "Inhibition", "setting": "[2]", "result": 1.06, "unit": "%"}, {"measurement": "Inhibition", "setting": "[3]", "result": -2.23, "unit": "%"}]}
{"compound": "COc1cccc(-n2ccn3c(SCc4cccc(C(F)(F)F)c4)nnc3c2=O)c1", "values": [{"measurement": "Inhibition", "setting": "[1]", "result": -17.2, "unit": "%"}, {"measurement": "Inhibition", "setting": "[2]", "result": 12.49, "unit": "%"}, {"measurement": "Inhibition", "setting": "[3]", "result": -6.54, "unit": "%"}]}
{"compound": "COc1cccc(-n2ccn3c(SCc4cccc(C)c4)nnc3c2=O)c1", "values": [{"measurement": "Inhibition", "setting": "[1]", "result": 11.77, "unit": "%"}, {"measurement": "Inhibition", "setting": "[2]", "result": 3.62, "unit": "%"}, {"measurement": "Inhibition", "setting": "[3]", "result": -12.18, "unit": "%"}]}
{"compound": "CCc1nnc2c(=O)n(CC(=O)Nc3ccc(C(C)C)cc3)c3ccccc3n12", "values": [{"measurement": "Inhibition", "setting": "[1]", "result": 15.72, "unit": "%"}, {"measurement": "Inhibition", "setting": "[2]", "result": -0.82, "unit": "%"}, {"measurement": "Inhibition", "setting": "[3]", "result": -28.42, "unit": "%"}]}
{"compound": "Cc1cc2nn(CC(=O)NCc3ccc4c(c3)OCO4)c(=O)n2c(Nc2ccccc2C)n1", "values": [{"measurement": "Inhibition", "setting": "[1]", "result": 10.7, "unit": "%"}, {"measurement": "Inhibition", "setting": "[2]", "result": 2.64, "unit": "%"}, {"measurement": "Inhibition", "setting": "[3]", "result": -19.18, "unit": "%"}]}
{"compound": "CC(C)c1ccc(Oc2nc3ccccc3n3c(=O)n(CC(=O)Nc4ccc5c(c4)OCO5)nc23)cc1", "values": [{"measurement": "Inhibition", "setting": "[1]", "result": 7.45, "unit": "%"}, {"measurement": "Inhibition", "setting": "[2]", "result": 1.68, "unit": "%"}, {"measurement": "Inhibition", "setting": "[3]", "result": -13.49, "unit": "%"}]}
{"compound": "CCOc1ccc(NC(=O)Cn2nc3c(Oc4cccc(OC)c4)nccn3c2=O)cc1", "values": [{"measurement": "Inhibition", "setting": "[1]", "result": 14.7, "unit": "%"}, {"measurement": "Inhibition", "setting": "[2]", "result": 3.56, "unit": "%"}, {"measurement": "Inhibition", "setting": "[3]", "result": -8.08, "unit": "%"}]}
{"compound": "Cc1ccc(NC(=O)Cn2c(=O)c3nnc(C)n3c3ccccc32)cc1F", "values": [{"measurement": "Inhibition", "setting": "[1]", "result": 7.95, "unit": "%"}, {"measurement": "Inhibition", "setting": "[2]", "result": 2.03, "unit": "%"}, {"measurement": "Inhibition", "setting": "[3]", "result": -16.64, "unit": "%"}]}
{"compound": "CCOc1ccccc1NC(=O)Cn1c(=O)c2nnc(C(C)C)n2c2ccccc21", "values": [{"measurement": "Inhibition", "setting": "[1]", "result": 4.41, "unit": "%"}, {"measurement": "Inhibition", "setting": "[2]", "result": 1.06, "unit": "%"}, {"measurement": "Inhibition", "setting": "[3]", "result": -2.8, "unit": "%"}]}
{"compound": "COc1cccc(C(=O)Cn2nc3n(CCC(C)C)c(=O)c4sccc4n3c2=O)c1", "values": [{"measurement": "Inhibition", "setting": "[1]", "result": -2.35, "unit": "%"}, {"measurement": "Inhibition", "setting": "[2]", "result": 8.83, "unit": "%"}, {"measurement": "Inhibition", "setting": "[3]", "result": -5.93, "unit": "%"}]}
{"compound": "Cc1cc(C)c(NC(=O)Cn2nc3c4cc(-c5ccc(F)cc5)nn4ccn3c2=O)c(C)c1", "values": [{"measurement": "Inhibition", "setting": "[1]", "result": 17.22, "unit": "%"}, {"measurement": "Inhibition", "setting": "[2]", "result": 18.72, "unit": "%"}, {"measurement": "Inhibition", "setting": "[3]", "result": -19.36, "unit": "%"}]}
{"compound": "COc1ccc(CNC(=O)Cn2nc3c(N4CC(C)CC(C)C4)nccn3c2=O)cc1", "note": "(centres undefined)", "values": [{"measurement": "Inhibition", "setting": "[1]", "result": -3.24, "unit": "%"}, {"measurement": "Inhibition", "setting": "[2]", "result": 4.41, "unit": "%"}, {"measurement": "Inhibition", "setting": "[3]", "result": -8.27, "unit": "%"}]}
{"compound": "COc1cccc(Oc2nccn3c(=O)n(CC(=O)NCc4ccc(SC)cc4)nc23)c1", "values": [{"measurement": "Inhibition", "setting": "[1]", "result": 15.38, "unit": "%"}, {"measurement": "Inhibition", "setting": "[2]", "result": 2.58, "unit": "%"}, {"measurement": "Inhibition", "setting": "[3]", "result": -5.89, "unit": "%"}]}
